Measured values published in PubChem BioAssay (Tox21).
Inconclusive results are not listed. Some structures have more than one record in an assay (separate samples or runs), and their calls can disagree. Calls of active or inactive are those of the source. Unless noted, calls come from the whole dose curve; as a rule, active = well fitted curve in the direction sought with a large enough effect in the repeat runs; inconclusive = weak or mixed curves; inactive = no such curve, though single readings can be large; an effect the other way counts as inactive or inconclusive.

What was measured:
[1] = qHTS assay to identify small molecule antagonists of the vitamin D receptor (VDR) signaling pathway - cell viability counter screen (AID 743225); note: nearly all actives have a fitted effect of over 50% in size
Outline: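 Same-well multiplex: following 16 h treatment of HEK 293T cells carrying a UAS-driven beta-lactamase reporter with compound and agonist (3 nM final), and a 2 h FRET substrate step, CellTiter-Glo was added and luminescence read after 30 min.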

[2] = qHTS assay to identify small molecule agonists of the NFkB signaling pathway (AID 1159509; active = well fitted curve in the direction sought with a large enough effect in the signal ratio in the repeat runs, not every such curve was filed as active; the % refers to the signal ratio; note: series mostly up to about 61 µM)
Outline: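 NFkB-bla ME-180 cells with a beta-lactamase reporter under an NF-kB response element were plated overnight, treated with compounds in DMSO for 5 hr at 37 C, then loaded with FRET substrate for 1.5 hr at room temperature.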

[3] = qHTS assay to identify small molecule agonists of the endoplasmic reticulum stress response signaling pathway (AID 1159516; active = well fitted activation curve with a large enough effect in the signal ratio in the repeat runs, not every such curve was filed as active; the % refers to the signal ratio)
Outline: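 Read-out is beta-lactamase cleavage of a FRET substrate (405 nm excitation; 460 and 530 nm emissions) in ESRE-bla HeLa cells after a 5 hr compound exposure at 37 C. Substrate incubation ran 2 hr at room temperature.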

[4] = qHTS assay to identify small molecule agonists of the endoplasmic reticulum stress response signaling pathway - cell viability counter screen (AID 1159517; calls by dose curve;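 note: HeLa cells carrying an ER stress response element beta-lactamase reporter; series mostly up to about 61 µM; nearly all actives have a fitted effect of over 50% in size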)
Outline: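 Counter-screen wells were identical to the reporter wells. Cells were plated at 1,500 per well and dosed for 5 hr, then read for luminescence 30 min after CellTiter-Glo addition.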

[5] = qHTS assay to identify small molecule antagonists of the retinoid-related orphan receptor gamma (ROR-gamma) signaling pathway - cell viability counter screen (AID 1159520); note: nearly all actives have a fitted effect of over 50% in size; note: potency is the fitted concentration of half-maximal effect
Outline: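 Tet-on ROR gamma CHO cells were given compounds for 2 hr, then doxycycline hyclate at 1 uM final, and incubated 16 hr at 37 C. Viability was measured as ATP content by CellTiter-Glo luminescence.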

[6] = target: Nuclear receptor ROR-gamma (Homo sapiens) (UniProt P51449); assay: qHTS assay to identify small molecule antagonists of the retinoid-related orphan receptor gamma (ROR-gamma) signaling pathway (AID 1159521; note: nearly all actives have a fitted effect of over 50% in size; note: potency is the fitted concentration of half-maximal effect)
Outline: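 Inducible-expression reporter assay: doxycycline (1 uM final) switched on RORγ in CHO cells bearing a ROR response element-luciferase construct, with test compounds present from 2 h beforehand. Decreased luminescence after 16 h defined antagonist activity.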

[7] = qHTS assay to identify small molecule agonists of the AP-1 signaling pathway - cell viability counter screen (AID 1159525; calls by dose curve; note: nearly all actives have a fitted effect of over 55% in size; note: potency is the fitted concentration of half-maximal effect)
Outline: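 AP-1-bla ME-180 cells in Opti-MEM with 0.5% dialyzed FBS, compound exposure 5 h at 37 C in 15-point titration. Viability read in the same wells as ATP content by CellTiter-Glo luminescence, normalised to tetra-n-octylammonium bromide and DMSO controls.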

[8] = qHTS assay to identify small molecule agonists of the AP-1 signaling pathway (AID 1159526; calls by dose curve; note: potency is the fitted concentration of half-maximal effect)
[9] = qHTS assay to identify small molecule agonists of the RXR signaling pathway - cell viability counter screen (AID 1159529); note: nearly all actives have a fitted effect of over 50% in size; note: potency is the fitted concentration of half-maximal effect
Outline: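 Counter screen: CellTiter-Glo luminescence. Cells: RXR-alpha-UAS-bla HEK 293T. Medium: 2% charcoal-stripped FBS. Treatment: 16 h, 37 C. Reagent incubation: 30 min, RT.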

[10] = qHTS assay to identify small molecule antagonists of the retinoid acid receptor (RAR) signaling pathway - cell viability counter screen (AID 1159551); note: nearly all actives have a fitted effect of over 35% in size
Outline: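 Luminescent ATP quantitation (CellTiter-Glo) gave cell viability in C3RL4 cells exposed to test chemicals for 6 h at 37 C alongside 1 uM final retinol.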

[11] = qHTS assay to identify small molecule antagonists of the estrogen related receptor (ERR) signaling pathway - cell viability counter screen (AID 1224818);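 note: series mostly up to about 46 µM; viability measured after 17.5 h of compound exposure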
Outline: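 Multiplexed counter screen to separate cytotoxic compounds from true ERR modulators. ERR cells received DMSO-dissolved compounds after a 6 h pre-incubation, were exposed 17.5 h at 37 C, then assayed with CellTiter-Fluor fluorescence.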

[12] = qHTS assay to identify small molecule antagonists of the estrogen related receptor (ERR) signaling pathway (AID 1224819)
Outline: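 Seed ERR cells 2,000/well; rest 6 h at 37 C/5% CO2; pin compounds in DMSO; incubate 18 h at 37 C; add One-Glo; wait 30 min at room temperature; measure luminescence.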

[13] = qHTS assay to identify small molecule agonists of the estrogen related receptor (ERR) signaling pathway (AID 1224820)
Outline: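 ERR reporter cells (NTP line) plated 2,000/well, incubated 6 h at 37 C/5% CO2, then pinned with compounds in DMSO and held 18 h at 37 C. One-Glo added; luminescence read after 30 min at room temperature.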

[14] = test system: estrogen-related receptor alpha (ERRalpha) with PGC-1alpha coactivator, human; assay: qHTS assay to identify small molecule antagonists of the estrogen related receptor signaling pathway with the pleiotropic PPARgamma coactivator (PGC) (AID 1224821; calls by dose curve)
Outline: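 Cells engineered for PGC/ERR signalling (line from NTP) were plated 6 h at 37 C/5% CO2, then exposed to DMSO-dissolved compound for 18 h at 37 C. Luciferase activity was read by One-Glo luminescence after 30 min at room temperature.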

[15] = qHTS assay to identify small molecule antagonists of the estrogen related receptor signaling pathway with the pleiotropic PPARgamma coactivator (PGC) cell viability counter screen (AID 1224822;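 note: series mostly up to about 46 µM; viability read after 17.5 h compound exposure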)
Outline: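 Cells: PGC/ERR, 2,000/well, 1536-well format. Pre-incubation 6 h, 37 C/5% CO2. Compound exposure 17.5 h, 37 C. Detection: CellTiter-Fluor, 30 min, fluorescence.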

[16] = qHTS assay to identify small molecule agonists of the estrogen related receptor signaling pathway with the pleiotropic PPARgamma coactivator (PGC) (AID 1224823)
Outline: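 PGC/ERR reporter cells were seeded, rested 6 h at 37 C/5% CO2, then exposed to compounds in DMSO by pin transfer for 18 h at 37 C. Luciferase activity was read as luminescence after One-Glo reagent and 30 min at room temperature.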

[17] = qHTS assay to identify small molecule antagonists of the retinoic acid receptor (RAR) signaling pathway (AID 1159552; note: nearly all actives have a fitted effect of over 50% in size)
Outline: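 Antagonism of retinol-induced RARE reporter activity was measured in C3RL4 cells. Exposure to compounds and 1 uM final retinol lasted 6 hr at 37 C, with luminescence as endpoint.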

[18] = qHTS assay to identify small molecule agonists of the retinoic acid receptor (RAR) signaling pathway (AID 1159553)
Outline: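 Luminescence from a RARE-driven luciferase reporter in C3RL4 cells served as the read-out, measured after 30 min with detection reagent at room temperature. Compounds in DMSO were applied for 6 hr at 37 C following overnight seeding.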

[19] = target: Retinoic acid receptor RXR-alpha (Homo sapiens) (UniProt P19793); assay: qHTS assay to identify small molecule agonists of the RXR signaling pathway (AID 1159527; calls by dose curve; note: nearly all actives have a fitted effect of over 35% in size)
Outline: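 Compounds in DMSO were added to RXR-alpha-UAS-bla HEK 293T cells kept in 2% charcoal-stripped serum, and incubated 16 hr at 37 C with 5% CO2. Reporter signal came from a 2 hr B/G FRET substrate step.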

Measured: Potency

Sequence of Retinoic acid receptor RXR-alpha (Homo sapiens) (P19793 whole entry, looked up): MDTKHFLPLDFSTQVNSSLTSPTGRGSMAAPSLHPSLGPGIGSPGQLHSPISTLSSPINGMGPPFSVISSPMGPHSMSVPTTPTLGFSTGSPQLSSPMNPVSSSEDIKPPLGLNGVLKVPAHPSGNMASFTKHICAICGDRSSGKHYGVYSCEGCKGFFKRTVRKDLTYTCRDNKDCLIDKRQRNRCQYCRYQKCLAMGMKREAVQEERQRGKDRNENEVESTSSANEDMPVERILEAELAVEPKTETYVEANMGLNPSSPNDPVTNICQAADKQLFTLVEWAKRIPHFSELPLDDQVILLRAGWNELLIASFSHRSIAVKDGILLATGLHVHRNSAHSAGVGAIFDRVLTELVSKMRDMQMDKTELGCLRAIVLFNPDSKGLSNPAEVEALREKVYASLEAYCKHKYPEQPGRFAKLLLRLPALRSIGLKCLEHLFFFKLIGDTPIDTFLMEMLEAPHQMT

COc1ccc2[nH]cc(CCNC(C)=O)c2c1
not listed: [17] | [18] | [19]
inactive: all other assays above

O=C(O)c1cc(N=Nc2ccc(S(=O)(=O)Nc3ccccn3)cc2)ccc1O
not listed: [11] | [12] | [13] | [14] | [15] | [16] | [19]
inactive: all other assays above

NC(=O)c1cnccn1
not listed: [17] | [18]
inactive: all other assays above

Cc1cn([C@H]2C[C@H](N=[N+]=[N-])[C@@H](CO)O2)c(=O)[nH]c1=O
not listed: [7] | [11] | [12] | [13] | [14] | [15] | [16] | [19]
inactive: all other assays above

NNC(=O)c1ccncc1
inactive: [1] | [2] | [3] | [4] | [5] | [6] | [8] | [9] | [10]

C1N2CN3CN1CN(C2)C3
not listed: [11] | [12] | [13] | [14] | [15] | [16] | [19]
inactive: all other assays above

CCCC(O)C(CC)CO (stereo not drawn)
not listed: [11] | [12] | [13] | [14] | [15] | [16] | [17] | [18]
inactive: all other assays above

CC(=O)OCC(COC(C)=O)OC(C)=O
inactive: [1] | [2] | [3] | [4] | [5] | [6] | [7] | [8] | [9] | [10]

O=C(O)CCCCC(=O)O
inactive: [1] | [2] | [3] | [4] | [5] | [8] | [9] | [10]

O=C1CN(/N=C/c2ccc([N+](=O)[O-])o2)C(=O)N1
inactive: [1] | [2] | [3] | [4] | [5] | [8] | [9] | [10] | [17] | [18]

C[C@]12C=CC(=O)C=C1CC[C@@H]1[C@@H]2[C@@H](O)C[C@@]2(C)[C@H]1CC[C@]2(O)C(=O)CO
not listed: [7] | [11] | [12] | [13] | [14] | [15] | [16]
inactive: all other assays above

CCCCC(CC)COC(=O)/C=C/c1ccc(OC)cc1 (stereo not drawn)
not listed: [7] | [11] | [12] | [13] | [14] | [15] | [16]
inactive: all other assays above

O=C1NC(=O)c2ccccc21
not listed: [11] | [12] | [13] | [14] | [15] | [16] | [17] | [18]
inactive: all other assays above

CC(=O)NS(=O)(=O)c1ccc(N)cc1
not listed: [7] | [11] | [12] | [13] | [14] | [15] | [16]
inactive: all other assays above

Nc1ccc(O)c(C(=O)O)c1
not listed: [7] | [11] | [12] | [13] | [14] | [15] | [16] | [19]
inactive: all other assays above

N=C(N)c1ccc(OCCCCCOc2ccc(C(=N)N)cc2)cc1
not listed: [11] | [12] | [13] | [14] | [15] | [16] | [19]
inactive: all other assays above

OCCc1ccccc1
not listed: [11] | [12] | [13] | [14] | [15] | [16] | [19]
inactive: all other assays above

CC(=O)Nc1nnc(S(N)(=O)=O)s1
not listed: [7] | [12] | [13] | [14] | [16] | [19]
inactive: all other assays above

CCOc1ccc(NC(=O)CC(C)O)cc1 (stereo not drawn)
not listed: [7] | [11] | [12] | [13] | [14] | [15] | [16]
inactive: all other assays above

CCCCOC(=O)CC(CC(=O)OCCCC)(OC(C)=O)C(=O)OCCCC
not listed: [11] | [12] | [13] | [14] | [15] | [16] | [17] | [18]
inactive: all other assays above

Cn1cc[nH]c1=S
inactive: [1] | [2] | [3] | [4] | [5] | [6] | [9] | [10] | [17] | [18]
54.9 µM (active) and inactive: [8]

CCCC(CCC)C(=O)O
inactive: [1] | [2] | [3] | [4] | [5] | [8] | [9] | [10] | [11] | [15]

O=C(C1CCCCC1)N1CC(=O)N2CCc3ccccc3C2C1 (stereo not drawn)
not listed: [7] | [19]
inactive: all other assays above

CCCCCCCCCCCCCCCC(=O)O
not listed: [6] | [7] | [11] | [12] | [13] | [14] | [15] | [16]
inactive: all other assays above

O=C(O)c1[nH]n(-c2ccc(S(=O)(=O)O)cc2)c(=O)c1N=Nc1ccc(S(=O)(=O)O)cc1
inactive: [1] | [2] | [3] | [4] | [5] | [6] | [7] | [8] | [9] | [10]

O=C(c1ccccc1)c1ccccc1
not listed: [6] | [11] | [12] | [13] | [14] | [15] | [16]
inactive: all other assays above

CCCN(CCC)S(=O)(=O)c1ccc(C(=O)O)cc1
not listed: [11] | [12] | [13] | [14] | [15] | [16] | [19]
inactive: all other assays above

Cc1cc(=O)[nH]c(=S)[nH]1
inactive: [1] | [2] | [3] | [4] | [5] | [6] | [8] | [19] | [9] | [10]

Cc1noc(NS(=O)(=O)c2ccc(N)cc2)c1C
not listed: [1] | [6] | [11] | [12] | [13] | [14] | [15] | [16]
inactive: all other assays above

c1ccc2[nH]ccc2c1
2.69 µM (active) and inactive: [5]
1.35 µM (active) and inactive: [6]
48.2 µM (active) and inactive: [9]
inactive: [1] | [2] | [3] | [4] | [8] | [19] | [10]
42.9 µM (active) and inactive: [7]

O=c1cc[nH]c(=S)[nH]1
not listed: [11] | [12] | [13] | [14] | [15] | [16] | [19]
inactive: all other assays above

O=S(=O)(O)NC1CCCCC1
not listed: [6] | [11] | [12] | [13] | [14] | [15] | [16]
inactive: all other assays above

O=C(O)C(=O)O
not listed: [6] | [7] | [11] | [12] | [13] | [14] | [15] | [16]
inactive: all other assays above

O=C(O)c1cccnc1
inactive: [1] | [2] | [3] | [4] | [5] | [6] | [8] | [9] | [10]
